Shown are actives, neighbours in structure and some others; about 19% of the full set was active somewhere.
RORg inh: ROR gamma (mouse) transcription inhibition. P51450. Drosophila S2 Gal4-RORgamma UAS-luciferase reporter, 20 h. Potency, µM (series often up to 53.6 µM), actives largely listed as inhibitors. hit rate 5.4% among 310,000; note: nearly all actives have a fitted effect of over 60% in size
Target sequence (P51450 whole entry, looked up, the tested form may be a part): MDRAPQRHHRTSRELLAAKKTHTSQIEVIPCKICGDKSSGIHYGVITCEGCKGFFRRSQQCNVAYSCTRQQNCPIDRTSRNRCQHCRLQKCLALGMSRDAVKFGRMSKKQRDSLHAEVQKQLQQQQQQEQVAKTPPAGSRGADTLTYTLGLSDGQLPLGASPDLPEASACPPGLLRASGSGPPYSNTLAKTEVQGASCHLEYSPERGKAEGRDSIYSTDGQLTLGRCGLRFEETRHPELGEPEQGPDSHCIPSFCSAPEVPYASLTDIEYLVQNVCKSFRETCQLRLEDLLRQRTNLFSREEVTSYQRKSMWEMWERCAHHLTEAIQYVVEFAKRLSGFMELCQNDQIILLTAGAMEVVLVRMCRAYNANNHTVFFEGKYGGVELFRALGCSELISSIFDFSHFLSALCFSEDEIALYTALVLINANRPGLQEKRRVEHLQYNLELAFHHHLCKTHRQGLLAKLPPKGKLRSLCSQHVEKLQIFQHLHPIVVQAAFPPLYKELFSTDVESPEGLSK
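Compounds are pin-transferred onto Drosophila Schneider cells expressing a copper-inducible Gal4–ROR gamma transactivation domain fusion. After 1 hr, copper sulfate is added to 700 uM final; luciferase is read 20 hr later.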
Gal4-VP16 FLuc: Gal4-VP16 reporter inhibition counter-screen. Potency, µM (top dose mostly 53.6 µM), hits mostly inhibitors. Drosophila S2 Gal4-VP16 UAS-luciferase, luminescence, 20 h. hit rate 3.5% among 310,000;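 note: Gal4-VP16 expression switched on by copper sulfate through the metallothionein promoter; nearly all actives have a fitted effect of over 50% in size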
TDP1 cell noCPT: qHTS for Inhibitors of human tyrosyl-DNA phosphodiesterase 1 (TDP1): qHTS in cells in absence of CPT; DT40 Tdp1-/- hTDP1 cells, no CPT, ATP luminescence, 48 h; Potency, µM (top dose mostly 46.2 µM), usual class: inhibitors; hit rate 15% among 420,000; note: nearly all actives have a fitted effect of over 55% in size
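Camptothecin absent (DMSO only). Human TDP1-complemented DT40 knockout cells, 400 cells/well, 37 °C for minimum 48 hr; ATP measured via CellTiter-Glo, 30 min dark incubation, luminescence.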
TDP1 cell CPT: DT40-hTDP1 cell growth loss with CPT; chicken DT40 Tdp1-/-;hTDP1 cells + 20 nM CPT, ATP luminescence, 48 h; Potency, µM (doses to about 46.2 µM), actives largely listed as inhibitors; hit rate 12% among 420,000; note: nearly all actives have a fitted effect of over 55% in size
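Cell growth measured by CellTiter-Glo luminescence after a minimum 48 h, 37 C compound exposure with 20 nM CPT in Tdp1-knockout DT40 cells stably expressing hTDP1, seeded 400/well; qHTS titration format.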
TDP1 inh: inhibitors of human tyrosyl-DNA phosphodiesterase TDP1. Potency, µM (doses to about 130 µM), actives largely listed as inhibitors. recombinant TDP1, AlphaScreen DNA substrate cleavage. hit rate 0.28% among 350,000; note: nearly all actives have a fitted effect of over 40% in size
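Signal: AlphaScreen proximity between streptavidin donor and anti-FITC acceptor beads on intact substrate. Reaction: Tdp1 1 nM, substrate 15 nM final, 5 min RT after 15 min compound preincubation.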
A number is an active result; i = inactive; ? = inconclusive; nt = no result given; [ ] = remark or other dose. Calls come from the whole dose curve; as a rule, active = well fitted curve in the direction sought with a large enough effect; inconclusive = small, poorly fitted or top-dose-only effect, or another doubt; inactive = no such curve, though single readings can be large; an effect the other way counts as inactive or inconclusive.

SMILES | RORg inh | Gal4-VP16 FLuc | TDP1 cell noCPT | TDP1 cell CPT | TDP1 inh
O=C(COc1ccccc1)OCc1cc(-c2ccco2)on1 | nt | nt | i | i | i
COc1ccc(C)cc1-n1nnnc1SCC(=O)c1ccc2c(c1)OCCO2 | i | i | ? | 18.4µM | i
N#Cc1ccc(OCC(O)CN2CCC(C(O)(c3ccccc3)c3ccccc3)CC2)cc1 (stereo unspecified) | i | i | ? | 21µM | i
CCOc1ncccc1C(=O)N1CCN(c2cc(Cl)ccc2C)CC1 | i | i | 0.65µM | 0.82µM | i
NC(=O)C1CCCN(C(=O)c2ccc3nc(Cc4cccc(Cl)c4)oc3c2)C1 (stereo unspecified) | i | i | i | i | i
CCOC(=O)c1ccc(N2C(=O)C=CC2=O)cc1 | i | 7.1µM | 1µM | 0.82µM | i
O=C1c2ccccc2C(=O)N1CCC#C/C=C1\c2ccccc2C(=O)N1c1ccccc1 | nt | nt | 21µM | ? | nt
O=C(N/N=C/c1cc2c(cc1Br)OCO2)c1ccccn1 | i | ? | ? | i | i
COc1ccc(CNC(=O)C2(CC3CC(c4ccccc4)=NO3)CCNCC2)cc1 (stereo unspecified) | nt | nt | i | ? | nt
O=C(CNC(=O)c1ccc(Br)cc1)NC1CC1 | nt | nt | i | i | i
Cc1cc(C)nc(Nc2ncc(O)n2-c2ccc(C)c(C)c2)n1 | i | i | i | i | nt
O=C(CCNS(=O)(=O)c1cccc2nonc12)N1CCN(c2cccc(Cl)c2)CC1 | ? | i | 12µM | ? | i
O=C(CC1CCCCC1)NCc1cn2ccsc2n1 | i | i | i | i | i
CCc1ccccc1NC(=S)N1CCC(NC(=O)c2ccc(OC)cc2)CC1 | i | i | i | i | i
Cc1ccc(CNC(=O)COC(=O)COc2ccc(C#N)cc2)cc1 | nt | nt | i | i | i
CCC/C=C1/CCCOC(C(=O)NCc2ccc(C)o2)(C(F)(F)F)C1 (stereo unspecified) | i | i | 10.3µM | 7.31µM | i
Cc1ccccc1C(=O)NC(=S)N(C)C1CCCCC1 | ? | 2.8µM | i | ? | i
N#Cc1sc2nc(-c3ccccc3)cc(-c3ccco3)c2c1N | i | i | ? | 18µM | i
O=C1N/C(=N/N=C/c2ccc(O)cc2)SC1Cc1ccccc1 (stereo unspecified) | i | i | i | i | i
O=C(Nc1ccc(-c2csc(Nc3cccc(C(F)(F)F)c3)n2)cc1)c1ccccc1 | i | i | 9.2µM | 4.61µM | i
CN(C)c1ccc(S(=O)(=O)N2CCCCC2)cc1NC(=O)C1=COCCO1 | i | i | i | ? | i
COc1cc2c(cc1OC)C(C)N(C(=S)Nc1ccccc1)CC2 (stereo unspecified) | ? | i | ? | i | i
CCCCC(c1nc2ccccc2[nH]1)n1c(-c2ccccc2)nc2ccccc21 (stereo unspecified) | nt | nt | i | i | nt
COc1ccc([C@H]2CC(=O)C=C(c3cccc(OC)c3)C2)cc1 | nt | nt | ? | i | i
Cc1[nH]c2ccccc2c1SCC(=O)NC1CCCCC1 | i | i | ? | ? | i
SMILES | RORg inh | Gal4-VP16 FLuc | TDP1 cell noCPT | TDP1 cell CPT | TDP1 inh
CN(C)CCCNC(=O)c1cccc(-c2cnc3cccnn23)c1 | nt | nt | i | i | nt
CCCN(CC(=O)Nc1ccc(F)c(F)c1F)C(=O)Cc1ccc(S(=O)(=O)N2CCOCC2)s1 | nt | nt | ? | i | i
CCOC(=O)C(=CNNc1ccccc1)C(=O)OCC | i | i | 16.4µM | 4.61µM | i
O=C(Nc1nc(-c2ccncc2)cs1)C1c2ccccc2Oc2ccccc21 | i | ? | 13µM | 20.6µM | i
On1c(-c2ccccc2)nc2ncccc21 | i | i | i | ? | nt
CN1C(=O)NC(c2ccccc2)C2=C1CN(Cc1ccco1)C2=O (stereo unspecified) | i | i | i | i | i
Cc1ccc(S(=O)(=O)NCc2ccncc2)cc1C | 11.2µM | 3.98µM | 1.3µM | 2.91µM | i
COc1cc(-c2c(NC(=O)c3ccco3)oc3c(C)cccc3c2=O)cc(OC)c1OC | i | i | 18.4µM | i | i
CC(C)(C)c1ccc(/C=N/Nc2nncn2N)cc1 | i | ? | i | i | nt

From PubChem
